# Assay outcomes deposited in PubChem BioAssay by several laboratories.
# Mtb FBA inh – Mtb FBA enzyme inhibitors, primary screen, biochemical, fluorescence, strain H37Rv; Fructose-bisphosphate aldolase (Mycobacterium tuberculosis (strain ATCC 25618 / H37Rv)), …; purified M. tuberculosis FBA, fluorescence read-out; inhibition, % at 1 µM; actives 2.3% (n = 360,000); AID 588726, 2011; in the data active = inhibition above about 27%;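 also: 0% = vehicle and 100% = reference inhibitor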
# Target sequence (P9WQA3 whole entry, looked up): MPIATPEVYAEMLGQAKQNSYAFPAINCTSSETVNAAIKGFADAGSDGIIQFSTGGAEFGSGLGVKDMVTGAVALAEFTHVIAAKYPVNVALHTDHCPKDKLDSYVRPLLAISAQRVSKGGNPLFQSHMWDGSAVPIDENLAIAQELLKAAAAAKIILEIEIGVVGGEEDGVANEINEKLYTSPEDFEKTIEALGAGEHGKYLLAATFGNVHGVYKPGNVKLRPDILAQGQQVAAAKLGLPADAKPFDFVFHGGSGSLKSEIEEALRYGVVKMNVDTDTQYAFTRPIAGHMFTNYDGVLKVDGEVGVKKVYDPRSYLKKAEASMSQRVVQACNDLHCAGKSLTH
# CCHF vOTU inh – CCHFV vOTU protease inhibitors, primary screen, biochemical, Pep-AMC substrate, fluorescence; inhibition, % at 11.5 µM; actives 0.55% (n = 370,000); also: 0% = vehicle wells with enzyme and 100% = no enzyme wells
# GDH-TPI inh – GDH-TPI coupling enzyme inhibitors, primary screen, artefact control for M. tuberculosis FBA inhibitor project, biochemical, absorbance, full deck; GDH-TPI coupled enzyme counterscreen, NADH absorbance; inhibition, % at 4.8 µM; actives 1.2% (n = 360,000); AID 588335, 2011;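 also: 0% = DMSO wells and 100% = wells lacking the enzyme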
# MazF activator – activators of E. coli MazEF toxin-antitoxin RNase, primary screen, biochemical, fluorescence, uHTS; FAM/BHQ RNA-DNA oligo cleavage fluorescence, 5 h; actives 0.32% (n = 350,000); Endoribonuclease toxin MazF (Escherichia coli (strain K12)), P0AE70; activation, % at 20 µM; in the data active = activation above about 50%
# Target sequence (P0AE70 whole entry, looked up): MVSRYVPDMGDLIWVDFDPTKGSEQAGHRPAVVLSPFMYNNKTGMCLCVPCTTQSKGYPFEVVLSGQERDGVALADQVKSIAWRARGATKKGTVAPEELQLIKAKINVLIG
# Mtb bLac sens – beta-lactam sensitization of Mtb H37Rv, H37Rv; actives 0.27% (n = 330,000); inhibition, % at 25 µM; AID 434955, 2010; M. tuberculosis H37Rv growth with meropenem, percent inhibition; call rule not given here;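 also: growth measured after seven days incubation then overnight dye step; 0% = bacteria only wells and 100% = bacteria with antibiotic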
# Active calls of the source: *; ? = inconclusive; nt = no result given; + = active, no number. This is a sample that favours compounds with a hit; in the whole collection about 4% have one here. Rule as the data show it, unless noted: active = inhibition above about 30%; inactive = the rest.
SMILES,Mtb FBA inh,CCHF vOTU inh,GDH-TPI inh,MazF activator,Mtb bLac sens
O=C1c2nc3cc(-c4ccco4)[nH]n3c(=O)c2CN1C1CCCCC1,129*,-62,-1,1,-4
CCOc1ccc(C2C(C#N)=C(N)SC(N)=C2C#N)cc1OC,nt,nt,nt,nt,2
CN(C)CCCn1c(N)c(S(=O)(=O)c2ccccc2)c2nc3ccccc3nc21,113*,-212,20,1,-13
Cc1cc(=O)c2ccccc2[nH]1,0,-5,4,-8,-7
Cc1ccc(N=C2NC(=O)CS2)c(C)c1,2,-2,-11,10,-9
COc1cccc(/C=N/n2c(N)c(S(=O)(=O)c3cccs3)c3nc4ccccc4nc32)c1OC,1,2,10,-2,-3
C[C@H]1C2CC(OC(=O)Nc3cccc(Cl)c3)C(C2)[C@H]2CCCCN21 (stereo not given in full),nt,10,nt,nt,nt
Cc1nnc(N2C(=O)C(O)=C(C(=O)c3ccco3)C2c2ccc(C(C)C)cc2)s1 (stereo not given),-1,-1,17,62*,-7
CC(C)(C)c1ccc(OC(=O)Nc2ccc(O)c(C(=O)O)c2)cc1,80*,0,-2,2,4
O=c1c2ccccc2nc(-c2ccccc2)n1Cc1ccc(Cl)cc1,-4,-4,11,2,-8
COC(=O)C1=C(C)N(C)C(=NCc2ccc3c(c2)OCO3)NC1c1ccc(F)cc1 (stereo not given),nt,-10,nt,nt,nt
Cc1cccc(C(=O)N/N=C/c2ccccn2)c1,0,-21,-1,7,78
O=C(Nc1nc2cc3c(cc2s1)OCCO3)c1ccco1,0,23,35*,5,?
Cc1cc(=O)oc2c(C)c(OCC(=O)NCC3CCC(C(=O)O)CC3)ccc12 (stereo not given),10,1,16,7,-5
COc1ccccc1OCCNc1ccc(S(=O)(=O)N2CCCC2)cn1,0,13,-2,167*,nt
O=C(NC1CCCCN(Cc2cccc(F)c2)C1=O)c1cccc(C(F)(F)F)c1 (stereo not given),nt,8,nt,nt,nt
CN(C)/C=C1\N=C(c2ccc3c(c2)OCO3)OC1=O,6,-1,53*,9,14
COC(=O)C1=CN(C)C=C(C(=O)OC)C1c1ccccc1Cl,199*,-208,19,4,0
O=C(Nc1ccc2oc(-c3ccccc3)nc2c1)c1cccnc1,11,0,14,6,71
Cc1ccc(Cn2cc(COC(=O)Nc3ccc(F)cc3)nn2)cc1,nt,-2,nt,nt,nt
O=C(/C=C/c1cc(Br)ccc1O)c1ccco1,-4,0,18,5,100
CCOc1ccc(C2C(C#N)=C(N)N3C(=C2C#N)Sc2ccccc23)cc1 (stereo not given),3,nt,14,100*,0
CCCN1CCc2c(sc(NC(=O)c3ccc(S(=O)(=O)N4CCN(C(=O)OCC)CC4)cc3)c2C(N)=O)C1,-14,9,12,-10,?
CCOc1ccc(-n2c(SCC(=O)Nc3ccc(OCc4ccccc4)cc3)nnc2-c2ccc(Cl)cc2)cc1,nt,0,nt,nt,nt
CCOC(=O)C1CCN(CC(=O)c2ccc(O)c(C)c2O)CC1,8,-1,32*,-6,-1
SMILES,Mtb FBA inh,CCHF vOTU inh,GDH-TPI inh,MazF activator,Mtb bLac sens
Cc1cc(/C=C(/C#N)C(=O)O)c(C)n1-c1cccc2ccccc12,6,7,41*,-24,-6
CC1CCCCN1C(=O)c1cc2c(=O)n3ccccc3nc2s1 (stereo not given),101*,-70,19,2,-1
Cc1c(C)c2c(OCC(=O)O)cc3c(c2oc1=O)CCC(C)(C)O3,+,-251,9,-8,-6
COC(=O)c1cccc(OC[C@@H](O)CN2CCC(C(O)(c3ccccc3)c3ccccc3)CC2)c1,nt,13,nt,nt,nt
COc1cc(-n2c(C)nc3cc(C(=O)N4CCCN(C(C)=O)CC4)ccc32)cc(OC)c1OC,nt,0,nt,nt,nt
O=c1nc2ccc(Cl)cn2c2ccc(S(=O)(=O)N3CCOCC3)cc12,176*,-213,16,1,0
CC(=O)Nn1cc2c(c1-c1ccccc1)c(=O)n(C)c(=O)n2C,4,-4,-11,1,1
N#C/C(=C(\O)c1cc(Cl)sc1Cl)c1nc2ccccc2[nH]1,0,6,39*,8,5
COc1ccc(C2=Nn3c(nnc3-c3ccccc3F)SC2)cc1OC1CCCC1,-3,20,28,-9,97
Cc1ccc(C(=O)N/N=C/c2ccc3c(c2)OCO3)o1,1,-1,40*,-1,3
COc1cc2c(c(OC)c1)C(=O)O[C@H](C)C[C@@H]1O[C@H]1CCCCC(=O)C2,nt,-3,nt,nt,nt
O=C(O)Cn1cc(C(=O)c2ccco2)c2ccccc21,-4,17,32*,6,?
CN(Cc1ccccc1)C(=O)OCc1cn(Cc2ccccc2Cl)nn1,nt,10,nt,nt,nt
O=C(Cc1cscn1)c1ccc(O)cc1O,-1,6,38*,5,-3
COc1ccc(-c2cc(NC=O)c3ncc(-c4cccc(OC)c4)n3c2)cc1,0,16,7,nt,nt
Cn1cc(C(=O)C(=O)N2CCOCC2)c2ccccc21,-2,2,31*,2,-18
O=S(=O)(NCc1ccccc1)c1ccc(Cl)cc1,-5,-15,5,0,9
COC(=O)[C@]1(CNC(=O)NCCc2ccc(OC)c(OC)c2)CC(=O)N(C)[C@@H]1c1ccccc1,nt,-3,nt,nt,nt
COc1ccc(C(=O)NNC2=Nc3cccc4cccc2c34)cc1,-2,7,19,50*,1
O=S(=O)(N/N=C\C=C\c1ccccc1)c1ccc(Br)cc1,-2,21,39*,-10,0
COc1ccc(/C=C/C(=O)Nc2nnc(C(C)C)s2)cc1OC,6,-16,34*,10,1
CC(=O)c1ccc(N2CCN(S(=O)(=O)c3cn(C)cn3)CC2)cc1,3,14,37*,3,1
